Laboratory results published in PubChem BioAssay AID1212 (NMMLSC, 2008).
The source made the active and inactive calls.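 How the source made its calls: active means blocks over 60% of fluorescent estradiol binding at 10 µM; inactive means the rest.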

These compounds were tested against G-protein coupled estrogen receptor 1 (Homo sapiens) (UniProt Q99527) (assay: displacement of E2-Alexa633 from GPER – cell-based, Cos7 GPR30-GFP, flow cytometry, 10 µM, primary screen (AID 1212)). Settings: fluorescent estrogen competition, at 10 µM; active compounds read high.

inhibition, inactive:
COc1cc(C2CC(=O)Nc3c2ccc2ccccc32)cc(Cl)c1O (centres undefined) 3%
CCOc1ccc(NS(=O)(=O)c2ccc3c(c2)[C@H]2C=CC[C@H]2[C@@H](c2cccc([N+](=O)[O-])c2)N3)cc1 20%
COc1cc2c(cc1OC)CC(C)(C)N(Cc1ccco1)C2 5%
COc1cc([N+](=O)[O-])cc2c1NC(c1ccc(Cl)cc1)C1CC=CC21 (centres undefined) 9%
Cc1nn(-c2ccccc2)c2sc(C#N)c(N)c12 58%
N#Cc1c2c(c(=O)n3c1[nH]c1ccccc13)CCCC2 15%
CCc1cc2c3c(c(=O)oc2cc1OCC(=O)O)CCCC3 10%
CCOc1cc2c(c([N+](=O)[O-])c1)NC(c1ccccc1)C1CC=CC21 (centres undefined) 38%

outcome, inactive:
O=c1oc2c(CN3CCCC3)c(O)ccc2c2c1CCC2
CCCCCCc1cc2c3c(c(=O)oc2cc1OCC(N)=O)CCC3
COc1ccc2c(c1)c1c3n2CCNC3CCC1 (centres undefined)
CC(=O)c1ccc(N2Cc3ccccc3C2)cc1
CCOc1cc2c(cc1OCC)C(C(CC)CC)NCC2 (centres undefined)
COc1cc([N+](=O)[O-])cc2c1NC(c1ccc(Br)cc1)C1CC=CC21 (centres undefined)
CC1(C)C=C(c2ccc(O)cc2)CC(C)(C)N1
CC(C)C1CC(CCNCc2ccc3c(c2)OCO3)(c2ccccc2)CCO1 (centres undefined)
CC(=O)Oc1ccc2c(c1)CCC1C2C(O)CC2(C)C(=O)CCC12 (centres undefined)
CCCCCCc1cc2c3c(c(=O)oc2cc1OCC(=O)O)CCCC3
O=c1oc2cc(O)c(Cl)cc2c2c1CCCC2
